We go through ten compounds from PubChem BioAssay (NCI).

Several values for one entry are separate records, joined by “and”; a condition that tells them apart may be missing. Identical values can stand only once. This is part of a sample that, as a whole, favours compounds with a hit. Of some 83,000 tested, about 20% had one in any assay.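 96-well plates, one dose, 48 hours. Percent growth reported; active if below 10.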 Activity calls are given as the source filed them.

This experiment deals with MCF7 breast. Description: NCI-60 one-dose screen, 48 h (100 = growth as untreated, 0 = no growth, -100 = all killed). The note with it: 10 µM unless noted.
As for `CCC1OC2(C)CC(C#N)(C#N)C1(C#N)C(=N)O2` (stereo not given), the growth was 39.8% [100 µM] (inactive).
In the case of `Cc1ccc(OCC2OC(n3cnc4c(Cl)nc(Cl)nc43)CC2Oc2ccc(C)cc2)cc1` (stereo not given) it was -91.5% [100 µM] (active) and -93.1% [100 µM] (active); in that of `Cc1coc2c1C(OC(=O)C(C)C)C1(C)C(C)CCC(O)C1C2=O` (stereo not given), 21.2% [100 µM] (inactive) and 6.5% [100 µM] (active).
With `COc1ccc2c(C)cc(N/N=C/c3ccc(C)s3)nc2c1`, the growth is -55.5% [100 µM] (active) and -100% [100 µM] (active).
`Cc1ccc(/C=C2/N=C(N/N=C\c3ccccc3)NC2=O)cc1`: the growth was 1.56% [100 µM] (active) and 22.5% [100 µM] (inactive).
As to `COc1c2c(c3c(c1OC)c(=O)c1ccccc1n3C)OCO2`, the growth was 81.3% [100 µM] (inactive).
Turning to `COc1ccc(/C=C2/NC(=S)N=C2Cl)cc1`, the growth was 82% [100 µM] (inactive) and 75% [100 µM] (inactive).
In the case of `C/C=C1\NC(=O)[C@H]2CSSCCC=C[C@H](CC(=O)N[C@H](C(C)C)C(=O)N2)OC(=O)[C@H](C(C)C)NC1=O` it was -73.3% [0.1 µM] (active) and -95.5% [0.1 µM] (active).
In the case of `COC(=O)C(=O)C(C(=O)C(=O)Nc1nc2ccc(C)cc2s1)c1nc2ccc([N+](=O)[O-])cc2[nH]c1=O` (stereo not given) it was 60.3% [100 µM] (inactive) and 57.7% [100 µM] (inactive); in that of `Cc1ccc(OCC2OC(n3cnc4nc(Cl)nc(Cl)c43)CC2Oc2ccc(C)cc2)cc1` (stereo not given), 0.206% [100 µM] (active) and -99.2% [100 µM] (active).
